PfHsp90 set2 – growth inhibition of yeast expressing Plasmodium Hsp90 | S. cerevisiae expressing PfHsp90, BacTiter-Glo ATP, 48 h; yeast lacking PDR1 and PDR3 efflux regulators | inhibition, % at 9.4 µM | hit rate 0.32% among 310,000;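 active = every replicate shows inhibition above about 80%, whatever the replicate mean, limit read from the data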
tim23-1 inh – tim23-1 yeast growth inhibition. S. cerevisiae tim23-1 growth, BacTiter-Glo luminescence, 24 h. inhibition, % at 20 µM. hit rate 1.3% among 330,000. AID 463212;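 active = growth inhibition of the mutant yeast at or above 50%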;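 also: temperature-sensitive mutant grown at 25 °C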
tim10-1 inh – growth inhibitors of tim10-1 mutant yeast; S. cerevisiae tim10-1 ts strain growth, BacTiter-Glo, 24 h; inhibition, % at 20 µM; hit rate 2.2% among 330,000;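 active = inhibition of at least 40%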;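 also: mutant grown at 25 °C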
TIM10 inh – TIM10 yeast growth inhibition. S. cerevisiae TIM10 strain growth, BacTiter-Glo luminescence, 24 h. inhibition, % at 10 µM. hit rate 1.4% among 330,000. AID 463195;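 active = inhibition of 40% or more at the single tested concentration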;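 also: wild-type TIM10 isogenic control strain grown at permissive 25 °C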
NALP1 inh – NALP1 inhibition | S. cerevisiae NALP1/ASC/caspase-1 growth, X-gal OD620, 72 h | inhibition, % at 10 µM | hit rate 0.61% among 280,000; in the data active = inhibition mostly above about 24%, no sharp cut-off; inactive = mostly below about 32%
NLRP3 yeast inh – NALP3 inhibition in yeast; Yeast reconstituted NLRP3/ASC/caspase-1, beta-gal luminescence, 24 h; inhibition, % at 10 µM; hit rate 0.39% among 330,000;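 active = inhibition of 50% or more; inactive = inhibition below 50%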
tim10-1 conf – tim10-1 yeast growth inhibition, confirmed. shares compounds with tim10-1 inh. S. cerevisiae tim10-1 ts strain growth, BacTiter-Glo, 24 h. inhibition, % at 20 µM. hit rate 56% among 7,400. AID 463213;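 active = inhibition of yeast growth at or above a set limit in either of two repeat tests at 20 µM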;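 also: tim10-1 mutant grown at permissive 25 °C to find synthetic lethal compounds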
TIM10 conf – confirmation of TIM10 yeast growth inhibitors | S. cerevisiae tim10 strain growth, BacTiter-Glo luminescence, 24 h | inhibition, % at 10 µM | shares compounds with TIM10 inh | hit rate 63% among 4,600;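 active = inhibition of yeast growth at or above a set limit in either of two replicates at 10 µM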; also: this counterscreen used the strain with wild-type TIM10
Hits are given with their value; 0 = inactive; - = no result shown. In the library only some 4.2% were active in any assay of this set; here they are far more common.

SMILES	PfHsp90 set2	tim23-1 inh	tim10-1 inh	TIM10 inh	NALP1 inh	NLRP3 yeast inh	tim10-1 conf	TIM10 conf
O=C(Nc1ccccc1Cl)O/N=C/c1ccncc1	0	0	0	0	-	0	-	-
CCCCNC(=S)N/N=C/c1cccc(OCC)c1O	0	0	0	0	0	0	-	-
O=C(C#Cc1ccccc1)c1ccc([N+](=O)[O-])cc1	101.1	0	43.4	54.5	0	0	0	0
CN(C)Cc1nc2c(c(=O)[nH]1)C1(CCCCC1)Cc1ccccc1-2	0	0	49	44	0	0	38	38
COc1cc(/C=C2\SC(=S)N(Nc3ncc(C(F)(F)F)cc3Cl)C2=O)ccc1O	106.2	0	47.5	50.6	0	0	0	41.5
COc1ccccc1C(c1nnnn1CCc1ccccc1)N1CCCCCC1 (centres undefined)	0	0	42	43	0	0	0	0
Cc1cc(C)nc(SCC(=O)Nc2nc(-c3ccccc3)c(-c3ccccc3)o2)n1	0	0	0	0	0	0	-	-
O=C(Cc1ccc(Br)c2ccccc12)N/N=C/c1ccccn1	0	0	41	40	0	0	0	32
Cc1cc(C(=O)NCC23CC4CC(CC(C4)C2)C3)c(C)o1	-	0	45.4	40.0	0	0	0	33.8
C=CCSc1nc2ccccc2n1C(=O)/C=C/c1cc(OC)c(OC)c(OC)c1	0	0	45	43	0	0	49	41
N/C(Cc1ccc(Cl)cc1Cl)=N\OC(=O)c1cccs1	83	0	73	86	0	0	37	86
C(=N\Nc1nc(Nc2ccccc2)nc(N2CCCCC2)n1)/c1ccco1	-	0	49.8	48.1	0	0	0	37.3
CCN(CC)/C(Sc1ccccc1)=C(/C(Cl)=C(Cl)Cl)[N+](=O)[O-]	0	0	46.0	41.5	0	0	32.6	34.6
NC(=O)N/N=C/c1c(O)ccc2oc3c(c12)CCCC3	0	0	0	0	-	0	-	-
Cc1[nH]nc(C(F)(F)F)c1N=NN1CCOCC1	0	-	-	-	-	-	-	-
Cc1cccc(CC(C)NC(=O)c2oc3c(F)cccc3c2C)n1 (centres undefined)	0	0	0	0	0	0	-	-
CC(C)CCNc1nc2c(c(=O)n(Cc3cccc(F)c3)c(=O)n2C)n1C	0	0	47	46	0	0	0	34
COCCNc1ccc([N+](=O)[O-])cc1C(=O)Nc1cccc(C)n1	0	0	0	0	0	0	-	-
Cc1cc(C)c2c(=O)n(CC(=O)Nc3cccc(F)c3)sc2n1	0	0	0	0	0	0	-	-
c1ccc(C2Nc3ccccc3-c3nc4ccccc4n32)cc1 (centres undefined)	-	0	40.8	46.8	0	0	0	34.7
CC(=O)Oc1ccc(N2C(=O)C3C(C2=O)C2(C)C=CC3(C)O2)cc1 (centres undefined)	-	0	56	83	0	0	93	87
COc1ccccc1C(=O)N/C(=N/c1nc(C)cc(C)n1)Nc1ccccc1	0	0	0	0	0	0	-	-
Cn1c(SCC(=O)NC(C)(C)C)nnc1-c1cnccn1	0	0	0	0	0	0	-	-
CC/C=C\[C@H](O)[C@H](O)C1=C(C)C(=O)[C@]2(O1)C(=O)N[C@@](OC)(C(=O)c1ccccc1)C2O (some centres undefined)	0	0	0	0	0	0	-	-
Cc1ccc(-n2nc(C)c(Sc3ccccc3[N+](=O)[O-])c2N)cc1	0	0	44	44	0	0	34	33
SMILES	PfHsp90 set2	tim23-1 inh	tim10-1 inh	TIM10 inh	NALP1 inh	NLRP3 yeast inh	tim10-1 conf	TIM10 conf
CCCc1cc(C(=O)N(C)CC(=O)Nc2ccc(OCC)c(OCC)c2)sc1C	-	0	0	0	-	0	-	-
Cc1ccc(NC(=O)CC2SC(=O)N(c3ccccc3)C2=O)cc1 (centres undefined)	0	0	49	41	0	0	42	0
Cc1ccccc1-n1sc2cc(F)ccc2c1=O	-	0	40.3	48.9	0	0	38.1	70.0
CN(C)CCCN(C(=O)c1cccs1)c1nc2cc3c(cc2s1)OCO3	0	0	0	0	0	0	-	-
Cc1ccc(S(=O)(=O)N(C)S(=O)(=O)c2ccc(C#N)cc2)cc1	-	0	0	0	0	0	-	-
C[C@H]1CCC[C@]2(C)C[C@H]3OC(=O)C(CN4CCCCCC4)[C@H]3C=C12 (some centres undefined)	0	0	44	42	0	0	41	49
O=C(Nc1ccc(NC(=O)c2ccncc2)cc1)c1ccncc1	-	0	0	0	0	0	-	-
Cc1ccc2c(c1)Oc1ccc(NC(=O)CCl)cc1C(=O)N2	0	0	43	50	0	0	30	33
Cc1cccc(C)c1N=Cc1c(O)n(-c2nccs2)c(=O)c2ccccc12	0	0	46.4	54.8	0	0	41.0	0
Cc1cccc(NC(=S)N/N=C/c2ccc3c(c2)OCO3)c1	0	0	41.6	46.8	0	0	0	0
Cc1nn(-c2ccc(F)cc2)c(C)c1NS(=O)(=O)c1ccc(Cl)cc1	0	0	48	51	0	0	40	0
CC1(NC(=O)N2CCCCC2)CCS(=O)(=O)C1 (centres undefined)	0	0	0	0	0	0	-	-
Cc1ccc(NC(=O)CN2CCCN(S(=O)(=O)c3ccc(Br)s3)CC2)cc1	0	0	43.5	42.4	0	0	32.4	0
Cc1ccc(NC(=O)CSCC(=O)OC(C)C(=O)Nc2ccccc2C)cc1 (centres undefined)	-	0	0	0	-	0	-	-
Cc1ccc(-n2sc3ccccc3c2=O)cc1S(=O)(=O)N1CCCCC1	106.4	0	87.2	57.1	0	0	89.0	75.8
CC(C)Oc1ccc(/C=C/C(=O)NCC2COc3ccccc3O2)cc1 (centres undefined)	0	0	0	0	0	0	-	-
CCOc1ccc2nc(NC(=O)C3CSC4(C)CCC(=O)N34)sc2c1 (centres undefined)	0	0	0	0	-	0	-	-
O=C(O)C[C@H]1c2cc(C(F)(F)F)ccc2S(=O)(=O)N1Cc1ccccc1	0	0	0	0	-	0	-	-
O=C1S/C(=C\c2ccc(Cl)cc2)C(=O)N1CCn1cnnn1	0	0	42.9	43.3	0	0	34.7	0
CCOc1ccc(CN(C)C(=O)c2ccc(S(=O)(=O)N(C)c3ccccc3OC)cc2)cc1	0	0	0	0	-	0	-	-
O=C(Nc1cccc(CNCCc2c[nH]c3ccccc23)c1)c1ccccc1Cl	0	0	0	0	0	0	-	-
COc1ccc(-c2c(C)nn3c(N4CCN(Cc5ccccc5)CC4)cc(C)nc23)cc1OC	0	0	0	0	0	0	-	-
Cc1ccc(N=C(NOCc2ccc(Cl)cc2Cl)c2nonc2N)c(C)c1	0	0	0	0	0	0	-	-
O=[N+]([O-])c1ccc2nc(C3CCCCC3)[nH]c2c1	0	0	0	0	0	0	-	-
Clc1ccc(CNc2nc(CN3CCOCC3)nc3scc(-c4ccccc4)c23)cc1	0	0	47.5	51.1	0	0	46.0	0

Source: PubChem BioAssay (several laboratories)
